# According to PubChem BioAssay (NCATS):
# Results filed as inconclusive are left out. Some of the results follow. A call without a number means that no potency is given here. The source made the active and inactive calls. Unless noted, the call rests on the fitted dose curve; in most records, active means well fitted curve in the direction sought with a large enough effect; inconclusive means small, poorly fitted or top-dose-only effect, or another doubt; inactive means no such curve, though single readings can be large; an effect the other way counts as inactive or inconclusive.
# How the values were obtained:
# [1] = qHTS for Inhibitors of the vitamin D receptor (VDR): Hit Validation using a Texas Red Assay (AID 602201)
# Procedure, shortened: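 Fluorescence polarization (Ex 595/Em 615 nm) of Texas Red (7 nM) with 1.5 uM VDR-LBD and LG19078 (final concentrations). Compounds were incubated for 2 hours at room temperature.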
# [2] = target: Peroxisome proliferator-activated receptor delta (Homo sapiens) (UniProt Q03181); experiment: qHTS assay for small molecule agonists of peroxisome proliferator-activated receptor delta signaling (AID 588534; calls by dose curve)
# Peroxisome proliferator-activated receptor delta (Homo sapiens), sequence (Q03181 whole entry, looked up): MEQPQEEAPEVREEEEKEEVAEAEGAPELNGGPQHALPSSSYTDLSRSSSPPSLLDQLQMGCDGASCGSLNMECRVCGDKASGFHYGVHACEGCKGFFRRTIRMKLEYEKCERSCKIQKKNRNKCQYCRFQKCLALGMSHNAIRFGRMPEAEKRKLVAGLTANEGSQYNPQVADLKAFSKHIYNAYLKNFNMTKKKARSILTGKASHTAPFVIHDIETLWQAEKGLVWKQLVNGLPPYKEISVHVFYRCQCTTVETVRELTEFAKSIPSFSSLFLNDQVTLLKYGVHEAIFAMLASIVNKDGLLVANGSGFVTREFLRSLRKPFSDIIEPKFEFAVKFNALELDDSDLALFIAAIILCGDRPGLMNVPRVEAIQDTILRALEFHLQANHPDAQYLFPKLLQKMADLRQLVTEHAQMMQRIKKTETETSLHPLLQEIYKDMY
# Procedure, shortened: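 Agonist-mode qHTS; reporter cells, 5 hrs 37 C pre-incubation; compound titration, 18 hrs 37 C; CCF4 dye, 2 hrs RT; fluorescence read. EC50/efficacy via Hill fit.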
# [3] = target: Nuclear receptor ROR-gamma (Homo sapiens) (UniProt P51449); experiment: qHTS assay for small molecule antagonists of the retinoid-related orphan receptor gamma (ROR-gamma) signaling pathway (AID 651802);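 further: CHO cells with doxycycline-induced ROR-gamma expression; series mostly up to about 92 µM; nearly all actives have a fitted effect of over 60% in size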
# Nuclear receptor ROR-gamma (Homo sapiens), sequence (P51449 whole entry, looked up): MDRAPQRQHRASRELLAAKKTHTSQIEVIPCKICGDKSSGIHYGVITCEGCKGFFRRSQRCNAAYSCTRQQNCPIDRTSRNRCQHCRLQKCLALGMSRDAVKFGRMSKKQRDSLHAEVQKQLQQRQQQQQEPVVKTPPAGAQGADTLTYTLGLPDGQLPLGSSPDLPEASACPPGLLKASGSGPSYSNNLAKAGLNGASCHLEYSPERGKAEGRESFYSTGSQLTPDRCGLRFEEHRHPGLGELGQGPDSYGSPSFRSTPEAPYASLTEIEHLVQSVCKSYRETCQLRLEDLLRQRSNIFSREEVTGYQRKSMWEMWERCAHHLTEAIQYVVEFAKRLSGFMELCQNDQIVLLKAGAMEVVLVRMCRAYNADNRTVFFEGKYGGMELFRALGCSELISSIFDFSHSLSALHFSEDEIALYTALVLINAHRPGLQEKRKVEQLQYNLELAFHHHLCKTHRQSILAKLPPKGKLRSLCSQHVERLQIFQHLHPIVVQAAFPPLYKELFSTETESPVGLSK
# Procedure, shortened: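 Steps: cells dispensed; compound or DMSO transferred by pin tool; doxycycline added to induce the ROR response element-driven luciferase; plates held 16hr at 37C; ONE-Glo added and luminescence measured.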
# [4] = target: Vitamin D3 receptor (Homo sapiens) (UniProt P11473); experiment: qHTS for Inhibitors of the vitamin D receptor (VDR): Hit Validation in Primary Screen (AID 602199); settings: VDR-coactivator inhibition assay, qHTS confirmation; further: potency means the concentration at half of the fitted maximal effect
# Vitamin D3 receptor (Homo sapiens), sequence (P11473 whole entry, looked up, the tested form may be a part): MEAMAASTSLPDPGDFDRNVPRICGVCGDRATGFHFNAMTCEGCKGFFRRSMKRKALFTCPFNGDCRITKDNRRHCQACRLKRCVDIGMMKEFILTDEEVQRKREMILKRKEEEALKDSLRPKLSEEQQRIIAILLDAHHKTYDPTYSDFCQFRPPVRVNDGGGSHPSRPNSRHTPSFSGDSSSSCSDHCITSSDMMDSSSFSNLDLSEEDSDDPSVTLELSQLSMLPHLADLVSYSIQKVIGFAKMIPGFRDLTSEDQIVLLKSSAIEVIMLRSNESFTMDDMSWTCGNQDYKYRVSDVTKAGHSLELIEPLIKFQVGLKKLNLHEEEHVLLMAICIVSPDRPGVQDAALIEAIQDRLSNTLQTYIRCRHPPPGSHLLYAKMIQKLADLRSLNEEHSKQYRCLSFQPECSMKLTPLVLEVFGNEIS
# Procedure, shortened: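 Fluorescence polarization assay of VDR binding to Alexa 647-labelled SRC2-3 coactivator peptide: 800nM VDR with 5uM LG19078 agonist, compounds, 2 h at room temperature, read Ex 620 nm/Em 688 nm.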
# [5] = target: Vitamin D3 receptor (Homo sapiens) (UniProt P11473); experiment: qHTS for Inhibitors of the vitamin D receptor (VDR): Hit Validation using a Beta-Lactamase Assay (AID 602202)
# Procedure, shortened: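 Stably transfected HEK293 cells express a VDR–GAL4 DNA-binding-domain fusion driving a UAS beta-lactamase reporter, stimulated by agonist LG190178. Compounds were added 4 h after plating and incubated 18 h. A FRET beta-lactam substrate was then added for 2 h and cleaved substrate emission read at 447 nm.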
# [6] = qHTS for Inhibitors of the vitamin D receptor (VDR): Hit Validation using a Cytotoxicity Assay (AID 602204); further: nearly all actives have a fitted effect of over 75% in size
# Procedure, shortened: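 ATP luminescence, 30 min post-reagent. Exposure: 18 h. Seeding: 20,000 cells/well, 4 h prior to compound. Controls: cycloheximide, DMSO.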
# [7] = target: Bifunctional 3'-5' exonuclease/ATP-dependent helicase WRN (Homo sapiens) (UniProt Q14191); experiment: qHTS for Inhibitors of WRN Helicase: Confirmatory Assay for Cherry-picked Compounds. (AID 720497); further: series mostly up to about 57 µM; nearly all actives have a fitted effect of over 65% in size
# Bifunctional 3'-5' exonuclease/ATP-dependent helicase WRN (Homo sapiens), sequence (Q14191 whole entry, looked up): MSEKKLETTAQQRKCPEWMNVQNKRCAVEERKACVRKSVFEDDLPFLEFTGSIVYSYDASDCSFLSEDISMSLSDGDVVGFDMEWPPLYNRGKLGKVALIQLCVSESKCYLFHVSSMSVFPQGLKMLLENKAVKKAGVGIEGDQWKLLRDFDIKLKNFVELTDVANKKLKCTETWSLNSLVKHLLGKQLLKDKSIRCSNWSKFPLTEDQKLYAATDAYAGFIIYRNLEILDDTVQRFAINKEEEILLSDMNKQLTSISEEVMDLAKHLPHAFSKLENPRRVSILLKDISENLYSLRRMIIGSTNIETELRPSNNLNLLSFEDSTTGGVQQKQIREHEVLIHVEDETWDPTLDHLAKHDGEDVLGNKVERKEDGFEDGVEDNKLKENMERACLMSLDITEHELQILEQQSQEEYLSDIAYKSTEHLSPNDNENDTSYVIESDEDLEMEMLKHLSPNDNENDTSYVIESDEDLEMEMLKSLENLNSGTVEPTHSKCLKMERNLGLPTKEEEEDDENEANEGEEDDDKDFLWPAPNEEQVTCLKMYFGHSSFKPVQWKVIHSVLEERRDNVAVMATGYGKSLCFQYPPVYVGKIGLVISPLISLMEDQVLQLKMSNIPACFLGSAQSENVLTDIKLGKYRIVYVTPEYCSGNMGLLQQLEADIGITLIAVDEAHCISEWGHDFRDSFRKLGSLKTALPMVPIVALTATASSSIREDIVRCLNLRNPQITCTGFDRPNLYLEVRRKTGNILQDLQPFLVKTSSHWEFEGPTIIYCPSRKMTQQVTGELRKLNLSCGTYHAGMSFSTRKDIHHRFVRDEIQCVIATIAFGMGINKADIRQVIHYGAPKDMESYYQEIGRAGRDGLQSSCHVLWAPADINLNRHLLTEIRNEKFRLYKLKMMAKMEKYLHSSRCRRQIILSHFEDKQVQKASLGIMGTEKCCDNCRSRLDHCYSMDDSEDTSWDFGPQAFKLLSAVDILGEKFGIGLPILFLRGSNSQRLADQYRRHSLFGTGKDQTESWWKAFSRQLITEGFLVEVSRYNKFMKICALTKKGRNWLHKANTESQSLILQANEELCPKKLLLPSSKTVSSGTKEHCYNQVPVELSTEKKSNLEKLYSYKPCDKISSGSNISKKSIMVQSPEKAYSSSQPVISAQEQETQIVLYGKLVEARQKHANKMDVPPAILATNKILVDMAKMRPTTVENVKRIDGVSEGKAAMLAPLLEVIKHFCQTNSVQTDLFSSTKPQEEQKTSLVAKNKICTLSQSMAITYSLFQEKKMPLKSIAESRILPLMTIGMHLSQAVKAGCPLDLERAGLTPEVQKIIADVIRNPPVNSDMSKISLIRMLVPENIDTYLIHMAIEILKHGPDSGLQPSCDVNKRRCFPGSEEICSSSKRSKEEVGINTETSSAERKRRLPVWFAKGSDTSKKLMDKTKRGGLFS
# Procedure, shortened: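 Helicase activity is tracked as a kinetic fluorescence signal (excitation 525 nm, emission 598 nm) after 100 nM forked duplex DNA and 2 mM ATP are added to 20 nM WRN that has been preincubated 15 min with compound at room temperature.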
# [8] = qHTS for Inhibitors of WRN Helicase: Thiazole Orange DNA Binding Counterscreen (AID 720499);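 further: drop in dye fluorescence marks compound binding to DNA; nearly all actives have a fitted effect of over 60% in size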
# Procedure, shortened: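 Unlabeled DNA at 50 nM is mixed with 100 nM thiazole orange, compounds are pin-transferred in, the plate sits 15 min at room temperature, and fluorescence is then read at 480 nm excitation, 530 nm emission.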
# [9] = target: RecQ-like DNA helicase BLM (Homo sapiens) (UniProt P54132); experiment: qHTS for Inhibitors of WRN Helicase: BLM Helicase Counterscreen for WRN Inhibitors (AID 720503); further: nearly all actives have a fitted effect of over 60% in size
# Procedure, shortened: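 BLM at 1 nM was preincubated with compound for 15 min at room temperature in 25 mM Tris-HCl pH 8.0, 50 mM NaCl, 2 mM MgCl2, 1 mM DTT and 0.01% Tween-20. Unwinding was started with 100 nM DNA and 2 mM ATP (final). Fluorescence (ex 525/em 598 nm) was read twice, 15 min apart, and normalized to enzyme-free and DMSO controls.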
# [10] = target: Vitamin D3 receptor (Homo sapiens) (UniProt P11473); experiment: qHTS assay for small molecule agonists of vitamin D receptor signaling (AID 588543; calls by dose curve)
# Procedure, shortened: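 qHTS in agonist mode: compound titrations stimulate a VDR-driven β-lactamase reporter in HEK293T cells over 16 h at 37 °C. Response normalized to 50 nM 1α,25-dihydroxyvitamin D3 = 100%, DMSO = 0%; Hill fitting gives EC50 and maximal response.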
# [11] = qHTS assay for small molecule agonists of retinoid X receptor alpha signaling (AID 588544; calls by dose curve); settings: HEK293T RXRa-UAS-bla, beta-lactamase reporter, 18 h; 530 nm emission
# [12] = target: Retinoic acid receptor RXR-alpha (Homo sapiens) (UniProt P19793); experiment: as above
# [13] = qHTS assay for environmental chemicals that activate the Aryl hydrocarbon Receptor (AhR) signaling pathway (AID 651777); settings: 1A2-DRE human hepatoma cells, luciferase, 24 h; activation: stronger effect = higher value; further: nearly all actives have a fitted effect of over 15% in size
# Procedure, shortened: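 Stable CYP1A2 promoter/DRE-luciferase human hepatoma line treated 24 hr; One-Glo luminescence, 30 min RT.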
# [14] = target: Peroxisome proliferator-activated receptor alpha (Homo sapiens) (UniProt Q07869); experiment: qHTS assay for small molecule agonists of the peroxisome proliferator-activated receptor alpha (PPARalpha) signaling pathway (AID 651778); settings: PathHunter PPARalpha complementation, chemiluminescence, 6 h; max response: stronger effect = higher value
# Peroxisome proliferator-activated receptor alpha (Homo sapiens), sequence (Q07869 whole entry, looked up): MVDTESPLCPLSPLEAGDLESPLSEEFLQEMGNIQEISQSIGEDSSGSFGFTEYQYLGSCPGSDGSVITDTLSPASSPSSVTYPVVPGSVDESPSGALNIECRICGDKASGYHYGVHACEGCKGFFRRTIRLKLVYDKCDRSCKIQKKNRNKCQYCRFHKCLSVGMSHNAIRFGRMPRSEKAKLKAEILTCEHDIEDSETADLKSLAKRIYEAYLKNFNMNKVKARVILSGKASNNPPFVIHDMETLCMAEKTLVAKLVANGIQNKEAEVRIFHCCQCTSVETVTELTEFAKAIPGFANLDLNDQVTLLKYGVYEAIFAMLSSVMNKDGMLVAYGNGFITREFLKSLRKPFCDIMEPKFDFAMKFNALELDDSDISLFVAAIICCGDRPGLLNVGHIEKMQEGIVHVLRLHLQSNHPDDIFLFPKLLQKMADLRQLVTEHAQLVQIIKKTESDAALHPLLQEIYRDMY
# Procedure, shortened: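 Cells plated at 2,000/well and held overnight at 37 C, 5% CO2, then compound added by pin tool for 6 hr; after PathHunter detection reagent and 60 min at room temperature, chemiluminescence from enzyme complementation was read.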
# [15] = qHTS assay for cell viability of the p53RE-bla HCT-116 cell line (AID 743292); further: nearly all actives have a fitted effect of over 55% in size; further: potency means the concentration at half of the fitted maximal effect
# Procedure, shortened: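 Readout: CellTiter-Glo luminescence after 30 min RT. Treatment: compounds in DMSO, 16 h, 37 C. Cells: CellSensor p53RE-bla HCT-116, 4,000/well, preincubated 5 h.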
# [16] = qHTS assay for small molecule activators of the human pregnane X receptor (PXR) signaling pathway (AID 720659; call rule not given here)
# [17] = target: Peroxisome proliferator-activated receptor gamma (Homo sapiens) (UniProt P37231); experiment: qHTS assay for small molecule antagonists of peroxisome proliferator-activated receptor gamma signaling (AID 588537; active means well fitted inhibition curve with a large enough effect in the signal ratio, with a control signal flat, not every such curve was filed as active; the % refers to the signal ratio; further: potency means the concentration at half of the fitted maximal effect)
# Peroxisome proliferator-activated receptor gamma (Homo sapiens), sequence (P37231 whole entry, looked up): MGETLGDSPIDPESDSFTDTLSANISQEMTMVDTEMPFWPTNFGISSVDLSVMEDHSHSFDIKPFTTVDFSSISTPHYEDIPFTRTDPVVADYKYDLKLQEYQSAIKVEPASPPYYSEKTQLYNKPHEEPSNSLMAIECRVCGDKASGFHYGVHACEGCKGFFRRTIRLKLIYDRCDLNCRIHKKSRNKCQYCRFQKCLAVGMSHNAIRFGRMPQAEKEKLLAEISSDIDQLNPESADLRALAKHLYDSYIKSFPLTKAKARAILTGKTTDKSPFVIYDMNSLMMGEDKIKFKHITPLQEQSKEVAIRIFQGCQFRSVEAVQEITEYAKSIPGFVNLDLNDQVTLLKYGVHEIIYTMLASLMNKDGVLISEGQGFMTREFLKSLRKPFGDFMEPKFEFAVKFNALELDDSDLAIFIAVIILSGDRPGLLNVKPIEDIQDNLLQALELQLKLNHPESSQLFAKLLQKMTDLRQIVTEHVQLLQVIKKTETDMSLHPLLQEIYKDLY
# Procedure, shortened: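 Compounds are tested as concentration series for inhibition of rosiglitazone-driven (50 nM) reporter expression in GeneBLAzer PPAR-gamma-UAS-bla HEK293 cells. After 16 h at 37 C, CCF4 substrate is added for 2 h at room temperature and blue/green fluorescence is measured.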
# [18] = target: Thyroid hormone receptor beta (Homo sapiens) (UniProt P10828); experiment: qHTS assay for small molecule agonists of thyroid hormone receptor beta signaling (AID 588545; calls by dose curve)
# Procedure, shortened: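 Cells (2500/well) were seeded, incubated 4 hrs at 37 C, dosed with a compound series, incubated 18 hrs, loaded with CCF4 dye for 2 hrs at RT, then read for fluorescence. Data were scaled between DMSO (0%) and 10 nM T3 (100%).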
# [19] = qHTS assay for small molecule agonists of the antioxidant response element (ARE) signaling pathway (AID 651741; active means well fitted activation curve with a large enough effect in the signal ratio; the % refers to the signal ratio; further: potency means the concentration at half of the fitted maximal effect)
# Procedure, shortened: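 Reporter: beta-lactamase under ARE, stably in HepG2. Exposure: 16 h, 37 C, compounds delivered in DMSO by pin tool after 5 h cell preincubation. Readout: FRET substrate fluorescence after 2 h at RT.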
# [20] = qHTS assay for small molecule activators of the p53 signaling pathway (AID 651743; active means well fitted activation curve with a large enough effect in the signal ratio, not every such curve was filed as active; the % refers to the signal ratio; further: potency means the concentration at half of the fitted maximal effect; on activation: series mostly up to about 92 µM); settings: HCT-116 p53RE-bla, beta-lactamase FRET ratio, 16 h; activation: stronger effect = higher value
# Procedure, shortened: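 Agonist-mode quantitative HTS in HCT-116 cells carrying a p53-response-element beta-lactamase reporter; 16 h compound treatment at 37 C, then FRET substrate loading for 2 h at room temperature and fluorescence read.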
# [21] = qHTS assay for small molecule activators of the nuclear factor-kappa B (NF-kB) signaling pathway (AID 651749; active means well fitted activation curve with a large enough effect in the signal ratio; the % refers to the signal ratio; further: series mostly up to about 77 µM); settings: NF-kB-bla ME-180 cells, beta-lactamase FRET ratio, 16 h; activation: stronger effect = higher value
# Procedure, shortened: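 Human ME-180 cervical cells with an NF-kB-bla construct; compounds added via 23 nL pin transfer, DMSO as vehicle; incubation 16 hr. Reporter activity measured by FRET disruption.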
# [22] = qHTS assay for small molecule agonists of the antioxidant response element (ARE) signaling pathway measured by Nrf2-dependant transcriptional activity (AID 720636; active means well fitted curve in the direction sought with a large enough effect in the repeat runs; an effect the other way counts as inactive or inconclusive;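 further: HepG2 cells with an ARE-driven luciferase reporter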)
# Procedure, shortened: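 Reporter gene assay, HepG2 ARE-luc: 16 hr compound, 37 C, 5% CO2; read-out luciferase luminescence.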
# [23] = qHTS assay for cell viability of HEK293 cells (AID 743288); settings: ATP luminescence (CellTiter-Glo), 18 h; max response: stronger effect = lower value; further: nearly all actives have a fitted effect of over 50% in size
# Procedure, shortened: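 Quantitative high-throughput screen: compounds were pinned onto parental HEK293 cells (2,000 per well) after a minimum 5 h settling at 37 C, incubated 18 h at 37 C, and intracellular ATP measured by luciferase luminescence.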
# [24] = target: Nuclear receptor subfamily 1 group I member 2 (Rattus norvegicus) (UniProt Q9R1A7); experiment: qHTS assay for small molecule activators of the rat pregnane X receptor (rPXR) signaling pathway (AID 651751; call rule not given here); settings: rPXR reporter cells, luciferase (One-Glo), 24 h
# Nuclear receptor subfamily 1 group I member 2 (Rattus norvegicus), sequence (Q9R1A7 whole entry, looked up): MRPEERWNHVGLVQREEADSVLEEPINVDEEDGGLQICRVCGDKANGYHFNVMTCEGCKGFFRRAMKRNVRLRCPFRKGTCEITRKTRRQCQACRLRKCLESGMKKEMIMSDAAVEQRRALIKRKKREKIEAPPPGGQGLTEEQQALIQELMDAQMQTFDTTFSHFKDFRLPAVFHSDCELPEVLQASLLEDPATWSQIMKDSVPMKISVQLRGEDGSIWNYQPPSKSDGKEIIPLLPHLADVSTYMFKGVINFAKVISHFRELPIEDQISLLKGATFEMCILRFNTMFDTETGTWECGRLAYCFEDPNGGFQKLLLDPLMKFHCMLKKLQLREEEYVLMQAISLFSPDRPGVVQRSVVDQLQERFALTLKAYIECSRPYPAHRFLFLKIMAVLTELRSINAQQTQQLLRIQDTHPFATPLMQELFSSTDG
# [25] = target: Cytochrome P450 3A4 (Homo sapiens) (UniProt P08684); experiment: qHTS Assay for Activators of Cytochrome P450 3A4 (AID 885); further: nearly all actives have a fitted effect of over 65% in size
# Cytochrome P450 3A4 (Homo sapiens), sequence (P08684 whole entry, looked up): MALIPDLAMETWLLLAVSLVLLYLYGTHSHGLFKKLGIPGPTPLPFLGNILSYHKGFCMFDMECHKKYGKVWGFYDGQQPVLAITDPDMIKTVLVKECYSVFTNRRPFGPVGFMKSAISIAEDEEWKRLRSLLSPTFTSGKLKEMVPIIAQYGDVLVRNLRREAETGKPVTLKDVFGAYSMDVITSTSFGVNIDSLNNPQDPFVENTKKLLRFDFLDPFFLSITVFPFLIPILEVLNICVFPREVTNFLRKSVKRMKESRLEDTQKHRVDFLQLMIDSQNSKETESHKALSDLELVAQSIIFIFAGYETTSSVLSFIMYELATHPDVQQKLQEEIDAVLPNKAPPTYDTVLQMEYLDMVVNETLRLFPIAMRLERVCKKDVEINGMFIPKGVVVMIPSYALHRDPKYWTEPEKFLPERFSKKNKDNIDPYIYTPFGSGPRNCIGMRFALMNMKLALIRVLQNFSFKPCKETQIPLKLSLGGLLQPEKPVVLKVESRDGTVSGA
# Procedure, shortened: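 Human CYP3A4 dealkylates Luciferin-PPXE to luciferin, which luciferase detection converts to light. Substrate was at its KM (25uM), buffer 200mM KPO4, reaction 60 min at RT.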
# [26] = qHTS assay for small molecule disruptors of the mitochondrial membrane potential - 1 hr assay (AID 651754; calls by dose curve; further: potency means the concentration at half of the fitted maximal effect; nearly all actives have a fitted effect of over 35% in size)
# Procedure, shortened: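 Loss of mitochondrial potential shifts the cationic dye from red mitochondrial aggregates to green cytoplasmic monomers. Cells (HepG2) are treated with compound for 1 hr before a 30 min dye incubation at 37C.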
# [27] = qHTS assay for small molecule disruptors of the mitochondrial membrane potential - 5 hr assay (AID 651755; calls by dose curve; further: potency means the concentration at half of the fitted maximal effect; nearly all actives have a fitted effect of over 40% in size)
# Procedure, shortened: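 Seed HepG2 overnight, add compound, incubate 5 hr at 37C and 5% CO2, stain 30 min with Mito-MPS, then measure monomer (490/535 nm) and aggregate (540/590 nm) fluorescence.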
# [28] = target: Cytochrome P450 3A4 (Homo sapiens) (UniProt P08684); experiment: qHTS Assay for Inhibitors and Substrates of Cytochrome P450 3A4 (AID 884); further: potency means the concentration at half of the fitted maximal effect; nearly all actives have a fitted effect of over 50% in size
# Procedure, shortened: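 Luminescent readout of luciferin produced by CYP3A4 (20 nM) dealkylation of Luciferin-PPXE, 25 uM (its KM). NADPH-driven reaction ran 60 min at RT after 10 min compound preincubation; data scaled to 57 uM ketoconazole as 100% inhibition.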
# [29] = target: Vitamin D3 receptor (Homo sapiens) (UniProt P11473); experiment: qHTS assay for small molecule antagonists of vitamin D receptor signaling (AID 588541; calls by dose curve;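 further: receptor activated by calcitriol during compound treatment; series mostly up to about 77 µM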)
# Procedure, shortened: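 VDR-UAS-bla HEK293T cells (2000/well, 2% charcoal-stripped FBS) were treated with titrated compounds plus 1-alpha,25-dihydroxyvitamin D3 (50 nM or 3 nM final) for 16 h at 37 C. CCF4 beta-lactamase fluorescence was read; Hill fits gave IC50.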
# [30] = qHTS assay for small molecule agonists of the antioxidant response element (ARE) signaling pathway measured by Nrf2-dependant transcriptional activity - cell viability counter screen (AID 720653; active means well fitted curve in the direction sought with a large enough effect in the repeat runs; an effect the other way counts as inactive or inconclusive); settings: ARE-bla HepG2 viability, CellTiter-Glo ATP luminescence, 16 h; max response: stronger effect = lower value
# Procedure, shortened: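 ARE-bla HepG2 cells (2,000/well) rested 5 hrs at 37C/5% CO2, then exposed to compounds in DMSO for 16 hrs. Viability was read in the same wells as intracellular ATP by luminescence, 30 min at room temperature after reagent addition.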
smiles,measurement,setting,value
CC(C)n1c(O)c(C2c3cc(Cl)ccc3Oc3[nH]c(=O)n(C(C)C)c(=O)c32)c(=O)[nH]c1=O (stereo not given),Potency,[1],inactive
Cc1nn(Cc2ccccc2)c(C)c1C=C1C(=O)NC(=S)NC1=O,Potency,[1],inactive
CC(CCl)OC(C)CCl (stereo not given),outcome,[2],inactive
same,Potency,[3],inactive
CN1C(=O)NC(=O)/C(=C\C=C\c2ccccc2[N+](=O)[O-])C1=O,Potency,[1],inactive
OCC(CBr)(CBr)CBr,outcome,[2],inactive
same,Potency,[3],inactive
O=C(O)CCn1cc(C=C2C(=O)NC(=S)NC2=O)c(-c2cccc(Br)c2)n1,Potency,[4],6.7 µM (active)
same,Potency,[1],inactive
same,outcome,[5],inactive
same,outcome,[6],inactive
same,outcome,[7],inactive
same,outcome,[8],inactive
same,outcome,[9],inactive
O=C(O)CCn1cc(C=C2C(=O)NC(=S)NC2=O)c(-c2cccc(Cl)c2)n1,Potency,[1],inactive
N#CC(Br)(Br)C(N)=O,outcome,[10],inactive
same,max response,[11],6.67%
same,Potency,[12],inactive
same,activation,[13],-0.328% (inactive)
same,max response,[14],-5.1% (inactive)
same,Potency,[15],inactive
same,outcome,[16],inactive
CON=C(C(=O)OC)c1ccccc1CO/N=C(\C)c1cccc(C(F)(F)F)c1,Potency,[17],35.5 µM (active)
same,outcome,[10],inactive
same,Potency,[18],inactive
same,Potency,[19],8.63 µM (active)
same,Potency,[20],5.01 µM (active)
same,activation,[21],3.5% (inactive)
same,max response,[14],3.69% (inactive)
same,Potency,[22],inactive
same,max response,[23],-22.9% (inactive)
same,Potency,[15],inactive
same,max response,[24],-14.4% (inactive)
Cc1c(N)cccc1N,Potency,[25],inactive
same,outcome,[2],inactive
same,Potency,[26],37.6 µM (active)
same,Potency,[27],37.6 µM (active)
same,Potency,[3],inactive
O=C1c2c(O)ccc([N+](=O)[O-])c2C(=O)c2c([N+](=O)[O-])ccc(O)c21,Potency,[28],7.94 µM (active)
same,Potency,[25],inactive
same,outcome,[2],inactive
ClC1=C(Cl)[C@]2(Cl)[C@H]3[C@H]([C@@H]4C=C[C@H]3C4)[C@]1(Cl)C2(Cl)Cl,Potency,[29],inactive
same,outcome,[10],inactive
same,Potency,[19],61.1 µM (active)
same,activation,[20],-0.297% (inactive)
same,activation,[13],0.0639% (inactive)
same,Potency,[22],inactive
same,max response,[30],-24.6% (inactive)
same,Potency,[15],44.7 µM (active)
same,max response,[24],7.41% (inactive)
